Test results reported in PubChem BioAssay (EPA / NIEHS).
Inconclusive results are not listed. Active and inactive are the calls of the source. The calls were made as follows: active = hit-call score of the fitted dose curve at least 0.9, where 1 is the maximum; inconclusive = response in the unintended direction; inactive = score below 0.9.

Experiments:
[1] = target: rat Thyrotropin Releasing Hormone Receptor (TRH), Trhr (gene 25570) (UniProt Q01717); assay: NVS_GPCR_rTRH: NovaScreen (NVS) G Protein-Coupled Receptor Assay for rat Thyrotropin Releasing Hormone Receptor (TRH) (AID 2283329);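 also: hit means lower bound tracer signal versus DMSO baseline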
Chain of rat Thyrotropin Releasing Hormone Receptor (TRH), Trhr (gene 25570) (Q01717 whole entry, looked up): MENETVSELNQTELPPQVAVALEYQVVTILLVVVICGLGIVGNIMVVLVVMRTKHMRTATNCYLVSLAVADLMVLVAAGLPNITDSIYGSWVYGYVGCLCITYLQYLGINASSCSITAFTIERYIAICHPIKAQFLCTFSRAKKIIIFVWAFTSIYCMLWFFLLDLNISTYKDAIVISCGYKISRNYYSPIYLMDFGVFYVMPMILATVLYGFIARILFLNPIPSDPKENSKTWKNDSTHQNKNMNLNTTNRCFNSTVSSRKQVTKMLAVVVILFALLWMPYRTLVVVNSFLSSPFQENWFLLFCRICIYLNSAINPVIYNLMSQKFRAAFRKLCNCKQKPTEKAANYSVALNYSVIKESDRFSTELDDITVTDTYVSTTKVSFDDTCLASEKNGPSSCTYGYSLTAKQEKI
How it was run: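 Competitive radioligand binding on rat forebrain membrane preparations, with filtration and scintillation readout after 4 h. Primary testing in duplicate at 25 uM; actives confirmed in concentration-response. DMSO defined baseline.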

[2] = target: human Peripheral-type Benzodiazepine Receptor (PBR), TSPO (gene 706) (UniProt P30536); assay: NVS_MP_hPBR: NovaScreen (NVS) Membrane Protein Assay for human Peripheral-type Benzodiazepine Receptor (PBR) (AID 2283331);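 also: hits reduce radioligand binding relative to DMSO baseline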
Chain of human Peripheral-type Benzodiazepine Receptor (PBR), TSPO (gene 706) (P30536 whole entry, looked up): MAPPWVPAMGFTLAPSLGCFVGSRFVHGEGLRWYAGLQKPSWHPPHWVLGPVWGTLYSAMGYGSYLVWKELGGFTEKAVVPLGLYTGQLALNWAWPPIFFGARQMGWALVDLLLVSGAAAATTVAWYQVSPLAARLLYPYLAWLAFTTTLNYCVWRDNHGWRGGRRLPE
How it was run: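 Cell-free radioligand displacement, human colonic membranes, 1 h exposure. Filter radiodetection read-out. Single-concentration duplicates (25 uM), then concentration-response for actives; DMSO negative control.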

[3] = target: human Serotonin, 5-Hydroxytryptamine Receptor 3 (5HT3), HTR3A (gene 3359) (UniProt P46098); assay: NVS_LGIC_h5HT3: NovaScreen (NVS) Ligand-Gated Ion Channel Assay for human Serotonin, 5-Hydroxytryptamine Receptor 3 (5HT3) (AID 2283325)
Chain of human Serotonin, 5-Hydroxytryptamine Receptor 3 (5HT3), HTR3A (gene 3359) (P46098 whole entry, looked up): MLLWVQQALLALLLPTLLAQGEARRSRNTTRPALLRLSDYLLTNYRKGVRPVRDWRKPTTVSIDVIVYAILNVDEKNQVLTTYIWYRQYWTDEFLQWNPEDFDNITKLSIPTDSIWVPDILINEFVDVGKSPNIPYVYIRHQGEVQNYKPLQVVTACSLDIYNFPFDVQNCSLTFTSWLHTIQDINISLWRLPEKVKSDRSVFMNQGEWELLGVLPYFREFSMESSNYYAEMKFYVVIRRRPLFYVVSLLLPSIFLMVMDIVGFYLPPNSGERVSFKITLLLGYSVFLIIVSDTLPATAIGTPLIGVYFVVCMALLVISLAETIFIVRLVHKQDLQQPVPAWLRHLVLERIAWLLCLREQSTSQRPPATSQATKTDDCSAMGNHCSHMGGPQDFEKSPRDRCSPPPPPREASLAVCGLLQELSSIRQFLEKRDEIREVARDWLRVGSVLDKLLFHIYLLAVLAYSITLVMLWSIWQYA
How it was run: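 Initially tested at 25 uM in duplicate, then up to 50 uM in concentration-response for actives, compounds competed with a radioligand for HEK293-derived human 5-HT3 receptor. Bound counts were measured by filtration and scintillation at 1 h; loss of signal versus DMSO.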

[4] = target: rat Peripheral-type Benzodiazepine Receptor (PBR), Tspo (gene 24230) (UniProt P16257); assay: NVS_MP_rPBR: NovaScreen (NVS) Membrane Protein Assay for rat Peripheral-type Benzodiazepine Receptor (PBR) (AID 2283335)
Chain of rat Peripheral-type Benzodiazepine Receptor (PBR), Tspo (gene 24230) (P16257 whole entry, looked up): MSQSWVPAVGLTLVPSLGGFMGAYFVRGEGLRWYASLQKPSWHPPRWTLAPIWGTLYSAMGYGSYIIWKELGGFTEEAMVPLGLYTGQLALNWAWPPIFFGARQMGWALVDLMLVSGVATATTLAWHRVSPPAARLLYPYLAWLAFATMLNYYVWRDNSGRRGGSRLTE
How it was run: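 Single-concentration duplicate screening at 25 uM preceded concentration-series retesting of actives. Binding of a specific radioligand to rat kidney membrane PBR was read by filtration radiodetection after 1 h, with plate-wise positive and negative controls.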

[5] = target: rat Gamma-Aminobutyric Acid Type A Receptor, Non-Selective (GABAR-NonSelective), Gabra1 (gene 29705) (UniProt P62813); assay: NVS_LGIC_rGABAR_NonSelective: NovaScreen (NVS) Ligand-Gated Ion Channel Assay for rat Gamma-Aminobutyric Acid Type A Receptor, Non-Selective (GABAR-NonSelective) (AID 2283326)
Chain of rat Gamma-Aminobutyric Acid Type A Receptor, Non-Selective (GABAR-NonSelective), Gabra1 (gene 29705) (P62813 whole entry, looked up): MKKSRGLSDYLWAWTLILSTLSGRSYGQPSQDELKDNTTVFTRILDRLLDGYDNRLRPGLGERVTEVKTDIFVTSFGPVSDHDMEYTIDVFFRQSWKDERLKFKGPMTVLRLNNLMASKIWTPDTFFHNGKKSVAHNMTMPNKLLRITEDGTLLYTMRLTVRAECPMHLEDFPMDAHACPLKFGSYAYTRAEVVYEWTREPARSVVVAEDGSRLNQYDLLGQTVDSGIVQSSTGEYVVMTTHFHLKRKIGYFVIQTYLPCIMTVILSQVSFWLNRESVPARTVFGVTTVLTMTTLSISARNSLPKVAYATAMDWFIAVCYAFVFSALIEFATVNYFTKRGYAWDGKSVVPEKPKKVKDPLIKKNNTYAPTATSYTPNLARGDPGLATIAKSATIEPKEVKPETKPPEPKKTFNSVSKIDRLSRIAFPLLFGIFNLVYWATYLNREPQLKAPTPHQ
How it was run: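 Compounds were first screened in duplicate at 25 uM, with actives run as singleton concentration series (max 50 uM). Binding of a radioligand to rat whole-brain GABA-A preparation was measured by filtration and scintillation counting after 1 h, DMSO baseline.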

[6] = target: Small conductance calcium-activated potassium channel protein 1 (Rattus norvegicus) (UniProt P70606); assay: NVS_IC_rKCaCh: NovaScreen (NVS) Ion Channel Assay for rat Potassium Channel, Ca2+ Act., VI (KCaCh) (AID 2283336)
Chain of Small conductance calcium-activated potassium channel protein 1 (Rattus norvegicus) (P70606 whole entry, looked up): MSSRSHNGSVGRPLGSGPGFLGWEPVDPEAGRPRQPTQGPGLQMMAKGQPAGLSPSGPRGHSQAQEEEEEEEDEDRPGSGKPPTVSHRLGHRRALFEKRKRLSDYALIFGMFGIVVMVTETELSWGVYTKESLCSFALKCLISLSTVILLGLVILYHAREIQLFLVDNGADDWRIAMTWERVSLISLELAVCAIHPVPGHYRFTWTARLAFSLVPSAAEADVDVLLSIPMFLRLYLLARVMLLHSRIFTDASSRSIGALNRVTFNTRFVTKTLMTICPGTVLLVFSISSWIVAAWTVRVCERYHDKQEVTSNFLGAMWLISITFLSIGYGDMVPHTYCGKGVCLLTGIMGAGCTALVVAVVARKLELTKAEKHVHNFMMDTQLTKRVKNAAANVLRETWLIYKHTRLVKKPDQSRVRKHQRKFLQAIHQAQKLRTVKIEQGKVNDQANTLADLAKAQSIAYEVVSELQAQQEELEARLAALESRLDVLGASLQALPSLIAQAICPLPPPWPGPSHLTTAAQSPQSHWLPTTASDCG
How it was run: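 Filter-based scintillation counting of radioligand bound to rat forebrain membrane preparations, measured 1 h after compound addition. Primary screen used 25 uM in duplicate, with concentration-response follow-up; signal decrease relative to DMSO marks activity.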

[7] = target: bovine Estrogen Receptor (ER), ESR1 (gene 407238) (UniProt P49884); assay: NVS_NR_bER: NovaScreen (NVS) Nuclear Receptor Binding Assay for bovine Estrogen Receptor (ER) (AID 2283345);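 also: actives lower the bound radioligand count which means they displace the ER ligand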
Chain of bovine Estrogen Receptor (ER), ESR1 (gene 407238) (P49884 whole entry, looked up): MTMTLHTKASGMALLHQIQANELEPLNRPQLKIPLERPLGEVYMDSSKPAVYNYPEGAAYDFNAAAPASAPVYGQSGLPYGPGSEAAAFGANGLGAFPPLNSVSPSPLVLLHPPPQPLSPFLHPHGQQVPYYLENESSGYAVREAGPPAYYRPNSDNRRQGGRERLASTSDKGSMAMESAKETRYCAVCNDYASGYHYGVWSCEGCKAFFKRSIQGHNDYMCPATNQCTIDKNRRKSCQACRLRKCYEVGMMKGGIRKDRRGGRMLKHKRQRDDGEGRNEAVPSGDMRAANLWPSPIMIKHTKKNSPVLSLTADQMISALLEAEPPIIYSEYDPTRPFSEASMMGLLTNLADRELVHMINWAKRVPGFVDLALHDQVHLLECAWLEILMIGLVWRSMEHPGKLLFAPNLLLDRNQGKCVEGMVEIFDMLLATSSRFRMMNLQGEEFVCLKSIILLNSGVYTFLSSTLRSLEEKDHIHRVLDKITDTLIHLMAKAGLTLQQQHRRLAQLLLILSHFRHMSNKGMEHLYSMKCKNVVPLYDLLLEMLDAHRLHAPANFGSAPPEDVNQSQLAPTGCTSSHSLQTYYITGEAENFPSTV
How it was run: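 Displacement of a radioligand from estrogen receptor in bovine uterine membrane preparations; scintillation signal taken at 18 hours, DMSO as baseline. Single-concentration duplicates (25 uM) preceded concentration-response follow-up of actives.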

[8] = target: rat Glutamate, AMPA Site (AMPA), Gria1 (gene 50592) (UniProt P19490); assay: NVS_LGIC_rAMPA: NovaScreen (NVS) Ligand-Gated Ion Channel Assay for rat Glutamate, AMPA Site (AMPA) (AID 2283324)
Chain of rat Glutamate, AMPA Site (AMPA), Gria1 (gene 50592) (P19490 whole entry, looked up): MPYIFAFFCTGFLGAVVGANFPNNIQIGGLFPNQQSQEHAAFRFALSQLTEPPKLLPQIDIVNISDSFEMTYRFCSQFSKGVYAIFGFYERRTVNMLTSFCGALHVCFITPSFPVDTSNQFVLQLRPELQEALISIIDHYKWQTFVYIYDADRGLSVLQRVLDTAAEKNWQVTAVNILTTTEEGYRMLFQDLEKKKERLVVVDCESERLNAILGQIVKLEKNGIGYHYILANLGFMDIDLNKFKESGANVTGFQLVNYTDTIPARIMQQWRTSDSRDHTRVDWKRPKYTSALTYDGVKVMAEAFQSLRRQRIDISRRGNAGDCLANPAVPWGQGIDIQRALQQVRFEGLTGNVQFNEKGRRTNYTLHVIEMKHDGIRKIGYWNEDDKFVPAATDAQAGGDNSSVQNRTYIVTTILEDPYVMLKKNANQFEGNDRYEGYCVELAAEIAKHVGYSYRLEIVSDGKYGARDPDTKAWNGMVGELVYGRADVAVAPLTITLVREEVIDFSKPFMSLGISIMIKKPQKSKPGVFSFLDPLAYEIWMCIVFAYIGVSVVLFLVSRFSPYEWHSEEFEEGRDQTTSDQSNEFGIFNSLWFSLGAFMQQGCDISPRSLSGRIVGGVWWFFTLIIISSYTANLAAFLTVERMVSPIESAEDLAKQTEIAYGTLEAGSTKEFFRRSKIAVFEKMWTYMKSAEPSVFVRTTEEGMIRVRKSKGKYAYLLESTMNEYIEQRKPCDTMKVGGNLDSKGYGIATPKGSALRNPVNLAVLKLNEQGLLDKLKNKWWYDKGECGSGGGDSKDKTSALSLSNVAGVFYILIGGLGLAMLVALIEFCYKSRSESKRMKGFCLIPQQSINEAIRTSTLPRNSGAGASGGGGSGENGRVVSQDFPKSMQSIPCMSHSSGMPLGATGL
How it was run: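 Screening at 25 uM in duplicate preceded concentration series reaching 50 uM for qualifying compounds. Radioligand displacement on rat forebrain membranes, 1 h, filter-based scintillation readout; reduced binding relative to DMSO.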

[9] = target: rat Glutamate, NMDA Agonist Site (GluNMDA), Grin1 (gene 24408) (UniProt P35439); assay: NVS_LGIC_rGluNMDA_Agonist: NovaScreen (NVS) Ligand-Gated Ion Channel Assay for rat Glutamate, NMDA Agonist Site (GluNMDA) (AID 2283327)
How it was run: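 Radioligand displacement at the agonist site on rat forebrain membrane preparations, read by filter scintillation after 1 h. Chemicals were first run at 25 uM in duplicate; those passing threshold were titrated to a 50 uM maximum.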

[10] = target: Voltage-gated inwardly rectifying potassium channel KCNH2 (Homo sapiens) (UniProt Q12809); assay: NVS_IC_hKhERGCh: NovaScreen (NVS) Ion Channel Assay for human Potassium Channel ERG (KhERGCh) (AID 2283333)
How it was run: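 Membranes from CHO cells expressing human ERG; displacement of radioligand measured by filtration and scintillation after 0.75 h. Single-concentration duplicate screen at 25 uM, then concentration-response for actives; DMSO baseline.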

[11] = NVS_IC_rCaBTZCHL: NovaScreen (NVS) Ion Channel Assay for Calcium Channel, Type L, Benzothiazepine Site (CaBTZCHL) (AID 2283337)
How it was run: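 Rat cortical membrane preparation, cell-free. Radioligand displaced by test chemical; 1.5 h incubation; filtration, scintillation count. DMSO = negative control/baseline. Primary: duplicate, 25 uM; secondary: concentration series.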

[12] = target: rat Glutamate, MK-801 Agonist Site (GluNMDA_MK801), Grin1 (gene 24408) (UniProt P35439); assay: NVS_LGIC_rGluNMDA_MK801_Agonist: NovaScreen (NVS) Ligand-Gated Ion Channel Assay for rat Glutamate, MK-801 Agonist Site (GluNMDA_MK801) (AID 2283340)
How it was run: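 Rat forebrain membrane preparation; MK-801-site radioligand binding read by filtration and scintillation after 1.5 h. Single-point 25 uM duplicate screen, followed by singleton concentration series to 50 uM max; DMSO baseline.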

[13] = system: guinea pig Histamine Receptor (H2), gene 100729734; assay: NVS_GPCR_gH2: NovaScreen (NVS) G Protein-Coupled Receptor Assay for guinea pig Histamine Receptor (H2) (AID 2283342)
How it was run: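 Guinea pig striatal membrane preparation with specific radioligand; bound counts measured by filtration and scintillation 1 h post-dosing, DMSO as baseline. Chemicals passing a 25 uM duplicate screen were titrated to a 50 uM maximum.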

[14] = target: human Constitutive Androstane Receptor (CAR), NR1I3 (gene 9970) (UniProt Q14994); assay: NVS_NR_hCAR_Antagonist: NovaScreen (NVS) Nuclear Receptor Binding Assay for human Constitutive Androstane Receptor Antagonism (CAR) (AID 2283344)
Chain of human Constitutive Androstane Receptor (CAR), NR1I3 (gene 9970) (Q14994 whole entry, looked up): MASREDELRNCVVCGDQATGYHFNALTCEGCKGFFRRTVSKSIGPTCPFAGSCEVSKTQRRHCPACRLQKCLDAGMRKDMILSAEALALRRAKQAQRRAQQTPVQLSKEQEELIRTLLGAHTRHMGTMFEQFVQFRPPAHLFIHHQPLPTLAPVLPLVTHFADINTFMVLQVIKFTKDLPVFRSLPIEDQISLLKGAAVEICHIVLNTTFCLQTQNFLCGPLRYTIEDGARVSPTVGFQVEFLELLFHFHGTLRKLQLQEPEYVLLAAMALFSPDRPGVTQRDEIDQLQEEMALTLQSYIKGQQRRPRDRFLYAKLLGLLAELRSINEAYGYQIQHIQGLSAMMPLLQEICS
How it was run: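 Single 25 uM duplicate primary screen, with concentration-series follow-up on actives. Cell-free binding format run in antagonist mode, TR-FRET signal taken 1 h post-dose; activity is signal loss relative to DMSO.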

NCBI gene 100848466 = assay: NVS_NR_bPR: NovaScreen (NVS) Nuclear Receptor Binding Assay for bovine Progextron Receptor (PR) (AID 2283343);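 also: actives lower bound radioligand signal below DMSO meaning displacement of the label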
How it was run: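 Scintillation counts of bound radioligand were read 18 hours after chemical addition to membranes extracted from bovine uterus. Displacement was scored as loss of signal relative to DMSO controls. Screening began at 25 uM in duplicate.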

For `O=C1CCC(C2CCCCC2)CC1`, the outcome [1] was “inactive”.
In the case of `Oc1ccc2ccccc2c1`, the outcome [2] is reported as “inactive”.
In the case of `CC(C)(O)c1ccc(CNC(=O)c2cccnc2Oc2ccc3nonc3c2)cc1`, the outcome [3] is reported as “inactive”, the AC50 [2] is reported as 2.34 µM (active) and the AC50 [4] is reported as 7.64 µM (active).
In the case of `OC12N=C(c3ccccc3)SC1Cc1cc(Cl)ccc12` (centres undefined), the AC50 [5] is reported as 2.62 µM (active), the outcome [2] is reported as “inactive” and the AC50 [4] is reported as 6.16 µM (active). The outcome [6] was “inactive” and the outcome [7] was “inactive”.
In the case of `CN(C)C(=O)C1(N2CCCCC2)CCN(CC[C@@]2(c3ccc(Cl)c(Cl)c3)CN(C(=O)c3ccccc3)CCO2)CC1`, the AC50 [8] is reported as 4.68 µM (active), the AC50 [5] is reported as 2 µM (active) and the AC50 [9] is reported as 29.3 µM (active). The AC50 [10] was 8.74 µM (active), the outcome [6] was “inactive” and the AC50 [11] was 0.27 µM (active). The outcome [12] was “inactive”, the AC50 [13] was 1.08 µM (active) and the outcome [14] was “inactive”.
In the case of `CC(O)CC(C)(C)O` (centres undefined), the outcome [1] is reported as “inactive”.
For `Clc1cc(Cl)c2c(c1)N=C1CCCCCN1C2`, the AC50 [3] was 12.5 µM (active), the outcome [11] was “inactive” and the AC50 [13] was 1.85 µM (active). For the same molecule, the outcome [14] was “inactive”.
With `Cc1occc1C(=O)Nc1ccc(C(=O)N2CCC(F)(F)/C(=C\C(=O)N3CCC(N4CCCCC4)CC3)c3ccccc32)cc1` the outcome [1] was “inactive”, the AC50 [11] was 5.12 µM (active) and the outcome [13] was “inactive”.
With `COc1cc(C(=O)NC2CCN(C)CC2)ccc1Nc1ncc2c(n1)N(C1CCCC1)CC(F)(F)C(=O)N2C` the AC50 [9] was 11.5 µM (active), the outcome [1] was “inactive” and the outcome [2] was “inactive”. The AC50 [10] was 5.1 µM (active), the AC50 [11] was 10.8 µM (active) and the AC50 [12] was 15.9 µM (active). The AC50 [13] was 4.77 µM (active) and the outcome [7] was “inactive”.
For `CCCCCCCCCC(=O)O`, the outcome [8] was “inactive”.
For `CCN(Cc1cccnc1)C(=O)c1cccc(Cl)c1[C@]1(C)C(=O)N(Cc2ccc(OC)cc2OC)c2ccc(Cl)cc21`, the AC50 [5] was 16.8 µM (active), the AC50 [2] was 1.07 µM (active) and the AC50 [4] was 1.69 µM (active). The outcome [6] was “inactive”, the AC50 [11] was 12.6 µM (active) and the AC50 [13] was 1.12 µM (active). For the same molecule, the AC50 (NCBI gene 100848466) was 2.77 µM (active) and the outcome [7] was “inactive”.
